Measured values as given in PubChem BioAssay (NCATS).
Results filed as inconclusive are left out. Activity calls are given as the source filed them. Calls follow the shape of the full dose curve.

Target: Atrial natriuretic peptide receptor 1 (Homo sapiens) (UniProt P16066)
Experiment: Natriuretic polypeptide receptor (hNpr1) antagonism - Pilot CMLD screen (AID 1347052);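 also: HEK293 cells with hNpr1 stimulated by hNppA peptide at 0.1 nM; cGMP level read as GloSensor luciferase luminescence after agonist stimulation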
Details: HEK293 hNpr1 GloSensor cGMP luminescence, ANP-stimulated; series mostly up to 9.22 µM; activity change, negative = inhibition: at the top concentration
% is scaled to controls: 0 for no effect and ±100 for the full control effect.

Atrial natriuretic peptide receptor 1 (Homo sapiens), sequence (P16066 whole entry, looked up): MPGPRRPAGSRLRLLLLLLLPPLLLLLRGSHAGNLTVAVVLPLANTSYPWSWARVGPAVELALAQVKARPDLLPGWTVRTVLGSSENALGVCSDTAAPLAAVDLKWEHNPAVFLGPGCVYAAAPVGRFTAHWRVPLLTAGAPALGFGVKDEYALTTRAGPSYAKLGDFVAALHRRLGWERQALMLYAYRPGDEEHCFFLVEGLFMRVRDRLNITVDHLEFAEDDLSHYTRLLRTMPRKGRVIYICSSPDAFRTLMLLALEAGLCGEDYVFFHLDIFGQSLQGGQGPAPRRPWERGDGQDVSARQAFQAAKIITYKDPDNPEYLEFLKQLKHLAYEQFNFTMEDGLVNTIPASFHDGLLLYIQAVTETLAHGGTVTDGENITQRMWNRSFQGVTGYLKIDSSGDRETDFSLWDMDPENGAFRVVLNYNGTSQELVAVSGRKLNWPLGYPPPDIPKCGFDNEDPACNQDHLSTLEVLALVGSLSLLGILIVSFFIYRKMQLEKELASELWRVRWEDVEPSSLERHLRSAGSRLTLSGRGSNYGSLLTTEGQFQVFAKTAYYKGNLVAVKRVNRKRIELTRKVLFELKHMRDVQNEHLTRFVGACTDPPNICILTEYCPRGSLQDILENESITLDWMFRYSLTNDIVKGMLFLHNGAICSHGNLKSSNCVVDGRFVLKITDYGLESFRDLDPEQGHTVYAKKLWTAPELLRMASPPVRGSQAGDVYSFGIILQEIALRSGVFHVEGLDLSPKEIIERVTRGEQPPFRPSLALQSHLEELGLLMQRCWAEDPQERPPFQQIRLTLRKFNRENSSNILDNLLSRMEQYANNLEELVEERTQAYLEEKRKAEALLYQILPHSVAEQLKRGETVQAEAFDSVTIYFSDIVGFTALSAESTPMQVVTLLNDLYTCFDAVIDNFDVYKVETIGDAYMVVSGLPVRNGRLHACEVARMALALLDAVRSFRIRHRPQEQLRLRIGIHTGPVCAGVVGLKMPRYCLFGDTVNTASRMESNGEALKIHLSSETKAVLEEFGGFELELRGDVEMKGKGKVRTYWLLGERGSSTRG

Activity change, negative = inhibition, inactive:
CC[C@@]12C=C(C=Cc3ccccc3)[C@](CC)(C1)[C@H](c1ccccc1)CC2=O -0.281%
CC=C(C)[C@H](O)C[Si](C)(C)c1ccccc1 3.41%
COc1cc2c(c(OC)c1OC)[C@@]1(c3ccccc3)CCCCC[C@H]1[C@@H]2NC(=O)C(F)(F)F -0.859%
COC(=O)C1=C(C)N(Cc2ccccc2)C(=NCC(C)C)NC1c1cccc(C(F)(F)F)c1 (centres undefined) -2.28%
COC(=O)CCC(=O)OC1(C)C(=O)C=C2C=C(C3CC3)N(CCCOC(C)C)C=C2C1=O (centres undefined) 2.95%
Cc1cccc(C)c1Nc1oc(-c2ccccc2)nc1-c1ccccc1F -1.07%
COc1ccc([C@]23Cc4ccccc4[C@H](O2)C2=C(CC4(CCCCC4)OC2=O)O3)cc1 -1.94%
COC(=O)N1C(C=Cc2ccc3c(c2)OCO3)=Cc2ccccc2C1CC(C)=O (centres undefined) -1.2%
C[C@]12C[C@@](C)(C=C1C=Cc1ccccc1)C(=O)C[C@H]2c1ccccc1 -0.465%
Cc1ccccc1Nc1oc(-c2ccccc2)nc1-c1ccccc1F 11.1%
C[C@@H]1CC2=CCCC2[C@]2(O1)C(=O)N(Cc1ccc(F)cc1)c1cccc(Br)c12 (some centres undefined) 0.402%
CCOC(=O)CN1C(=O)[C@@]2(CC(C)=CC[C@@H](COc3ccccc3)O2)c2c(Br)cccc21 0.918%
CCOC(=O)OC[C@H]1O[C@H](c2ccc(C(C)=O)cc2)C=C[C@H]1Oc1ccc(-c2ccccc2)cc1 -2.2%
CC1=CC[C@@H](COc2ccccc2)O[C@@]2(C1)C(=O)N(Cc1ccc(Br)cc1)c1cccc(Br)c12 3.58%
C[C@@H]1C[C@H]2[C@@H](Cc3ccccc3)C(=O)N3[C@@H](C[C@@H](C)[C@@H]3c3ccccc3)[C@@H](Cc3ccccc3)C(=O)N2[C@H]1c1ccccc1 -0.405%
CC(C)=NO[C@@H](C)CN1CCCc2nc(C)c(C)cc21 6.04%
Cc1cc2c(c(=O)n1Cc1ccccc1)[C@H]1O[C@](c3ccsc3)(Cc3ccccc31)O2 0.432%
C[C@@H]1[C@H](c2ccccc2)c2cc3ccccc3nc2C(=O)C[C@@H]1C(=O)N1CCCC1 -1.07%
CCN1C(=NCc2cccc(Cl)c2)NC(c2cccc(C(F)(F)F)c2)C(C(=O)OC)=C1C (centres undefined) 0.512%
COC[C@@H](O)[C@H]1OCc2ccccc2[C@@H]1C=Cc1ccccc1 1.86%
CN1c2ccccc2[C@@]2(O)C(=O)[C@@]1(C)[C@H]1Cc3ccccc3[C@H]12 -5.88%
COC(=O)C1=C(C(=O)OC)[C@@H]2N(C)c3ccccc3[C@@]23C[C@@H](CO)N(C(=O)Nc2ccc(C(F)(F)F)cc2)C3=N1 2.43%
CC1=C[C@H]2c3ccccc3C[C@H]2CO[C@]12C(=O)N(Cc1ccc(Br)cc1)c1ccccc12 -0.503%
CCc1cc2c(nc1CC)CCN(CCC(C)=NOC[C@@H](C)[C@H](OCc1ccccc1)C(C)C)C2 4.48%
COc1cccc([C@H]2Oc3ccc(OC)cc3C(=NO[C@@H](C)CN3CCCCc4nc(C)c(C)cc43)[C@H]2O)c1 -0.354%
CCN1C(=NCCc2cccs2)N[C@@H](CCc2ccccc2)[C@H](C(=O)NCCc2cccs2)[C@H]1C -2.41%
Cc1ccccc1Nc1oc(-c2ccccc2)nc1-c1cccs1 1.95%
CC(C)=CCCC(C)=CCN1C(=O)[C@@]2(CC(C)=CC[C@@H](C)O2)c2c(Br)cccc21 4.65%
CCN1C(=NCc2ccccc2)NC(c2cccc(C(F)(F)F)c2)C(C(=O)OC)=C1C (centres undefined) -6.77%
Cc1cc(C)cc(-c2cc3c(c(-c4c(O)c(-c5cc(C)cc(C)c5)cc5c4CCCC5)c2O)CCCC3)c1 -0.401%
FC(F)(F)c1cc(NC(=S)Nc2ccc3cc4ccccc4cc3c2)cc(C(F)(F)F)c1 3.24%
C=C(C)[C@@H]1CC2=C(OC)C(CC=C(C)C)(CC=C(C)C)C(=O)C(C(=O)c3ccccc3)=C2O1 0.698%
CCCCC1=CC2=CC(=O)C(C)(OC(=O)CCc3ccccc3)C(=O)C2=CO1 (centres undefined) 1.38%
CC(CCN1CCCc2nc(C)c(C)cc21)=NO[C@H](C)CN1CCCc2nc(C)c(C)cc21 5.74%
CC(CCN1CCCc2nc(C)c(C)cc21)=NO[C@@H](C)CN1CCCCc2nc(C)c(C)cc21 -3.53%
CCc1cc2c(nc1CC)CCN(CCC(C)=NOC[C@H]1O[C@H](c3ccccc3)C=C[C@H]1Oc1ccc(OC)cc1)C2 2.83%
CC(CCN1CCCCc2nc(C)c(C)cc21)=NO[C@H](C)CN1CCCc2nc(C)c(C)cc21 12.9%
C=CCC12C=C(OC)C(=O)C(C1=O)C(c1ccc(OC)cc1)C2C (centres undefined) -3.11%
CC1=CC[C@@H](COc2ccccc2)O[C@@]2(C1)C(=O)N(Cc1ccc(F)cc1)c1cccc(Br)c12 -9.98%
